Screens deposited in PubChem by several laboratories.
CYP2C9 act: activators of human CYP2C9. P11712. recombinant CYP2C9, luciferin-H conversion, luminescence; stronger effect = higher value; factor 1 = untreated enzyme, 0 = blocked. activation factor at 5 µM. 96,000 tested, 1.4% active;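 active = activation factor of 2 or more for CYP2C9 at a 5 µM dose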
Target sequence (P11712 whole entry, looked up): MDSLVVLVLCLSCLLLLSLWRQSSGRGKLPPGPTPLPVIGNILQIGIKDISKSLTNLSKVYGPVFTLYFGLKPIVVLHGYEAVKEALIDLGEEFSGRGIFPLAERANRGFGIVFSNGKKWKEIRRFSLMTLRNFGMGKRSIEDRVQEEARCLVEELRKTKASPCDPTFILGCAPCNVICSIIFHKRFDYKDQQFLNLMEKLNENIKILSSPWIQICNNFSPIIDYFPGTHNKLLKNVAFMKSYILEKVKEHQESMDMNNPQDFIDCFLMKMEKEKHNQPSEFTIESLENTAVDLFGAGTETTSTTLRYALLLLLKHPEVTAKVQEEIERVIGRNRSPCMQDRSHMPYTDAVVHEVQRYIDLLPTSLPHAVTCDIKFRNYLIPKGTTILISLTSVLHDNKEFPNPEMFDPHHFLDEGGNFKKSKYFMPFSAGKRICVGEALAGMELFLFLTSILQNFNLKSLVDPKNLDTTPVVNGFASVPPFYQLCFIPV
PostGolgi ctrl: inhibits growth of the yeast control strain; efflux-deficient yeast background strain, growth absorbance A615, 16 h; inhibition, % at 10 µM; 98,000 tested, 5% active
CYP2C19 inhib: human CYP2C19 inhibition. P33261. CYP2C19 Supersomes, luciferin-H EGE luminescence, 30 min. inhibition, % at 5 µM. 96,000 tested, 21% active;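 active = CYP2C19 inhibition above a set limit at 5 µM in the primary screen, cut at about 50% in these data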
CYP2C19 act: activators of human cytochrome P450 2C19; P33261; recombinant CYP2C19, luciferin-H EGE luminescence; stronger effect = higher value; 0 = fully inhibited enzyme, 1 = untreated enzyme; activation factor at 5 µM; 96,000 tested, under 10 active; AID 1025;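 active = activation factor of at least 2 at 5 µM in the primary screen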
CYP2C9 inh: blocks human cytochrome P450 2C9; CYP2C9 Supersomes, luciferin-H conversion, luminescence; AID 777; inhibition, % at 5 µM; 96,000 tested, 20% active; P11712;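 active = blocking of liver enzyme CYP2C9 beyond about 50% at 5 µM, limit read from the data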
PostGolgi yeast: growth inhibition of a yeast mutant, post-Golgi transport screen; post-Golgi transport phenotypic cell assay; inhibition, % at 10 µM; 98,000 tested, 0.9% active; AID 739;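 also: yeast cells grown in 1536-well plates; yeast grown about 18 h at 30C before absorbance read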
Large screens that a line does not name were inactive. The list is not random: actives were taken first. Their share in the collection is about 32%. Rule as the data show it, unless noted: active = inhibition above about 30%; inactive = the rest.

CC1Cc2ccccc2N1C(=O)CSc1nnc(CSc2ncccn2)n1C (configuration not stated)	none
Cc1cccc(-c2nnc(SCc3cc(=O)[nH]c4ccccc34)n2C)c1	CYP2C9 act 2.1, CYP2C19 inhib 83.5
CCC(=O)Nc1cccc(C(=O)c2ccccc2)c1	CYP2C19 inhib 76.6
CCOC(=O)c1[nH]c2cc3c(cc2c1NC(=O)CN1CCC(C)CC1)OCO3	CYP2C19 inhib 61, CYP2C9 inh 68
CCn1c(SCC(=O)Nc2nc3c(s2)CCCC3)nc2c1c(=O)n(C)c(=O)n2C	none (no result: PostGolgi ctrl, PostGolgi yeast)
COC(=O)c1ccccc1NC(=O)C1CC(=O)N(c2ccc(F)cc2)C1 (configuration not stated)	CYP2C19 inhib 84.2, CYP2C9 inh 63.8
CNC(=O)NC(=O)CSc1nc2cc(C(=O)OC)ccc2c(=O)n1-c1ccccc1	none
CCCC1C2C(=O)N(c3ccccc3)C(=O)C2ON1c1ccccc1 (configuration not stated)	CYP2C19 inhib 56.0, CYP2C9 inh 55.4
CCOC(=O)CCSc1nc(-c2ccc3c(c2)OCO3)cc(C(F)(F)F)c1C#N	none
COc1ccc(-c2n[nH]c(C(F)(F)F)c2-c2cc3ccccc3o2)c(O)c1	PostGolgi ctrl 102, CYP2C9 inh 90, PostGolgi yeast 104
CCCS(=O)(=O)N1CCCC(C(=O)NCCN2CCC(Cc3ccccc3)CC2)C1 (configuration not stated)	CYP2C9 inh 65
Cc1cccc(/C=C2/SC(=O)N(Cc3ccccc3Cl)C2=O)n1	PostGolgi ctrl 39
Cn1c(=O)c(-c2ccccc2)nn2c3ccccc3nc12	CYP2C19 inhib 61.8, CYP2C9 inh 73.7
Cc1ccc2nc3c(cc(C#N)c(=O)n3CCN3CCOCC3)c(=O)n2c1	none (no result: PostGolgi ctrl, PostGolgi yeast)
COc1ccc(-c2nsc(C(=O)N(c3ccc(F)cc3)C(C(=O)NC3CCCC3)c3ccc(OC)cc3)c2N)cc1 (configuration not stated)	none
CN(c1cccc(NS(=O)(=O)c2cccs2)c1)S(C)(=O)=O	none
O=C(NCc1cccs1)C1CCN(c2ccc(S(=O)(=O)N3CCOCC3)cc2Cl)CC1	CYP2C9 inh 58
Cc1c(NC(=O)Nc2ccc(Cl)c(Cl)c2)c(=O)n(-c2ccccc2)n1C	none
COc1ccc(C(=O)OCC(=O)Nc2cc(C)on2)cc1S(=O)(=O)N1CCOCC1	none
CCOc1ccccc1N(CC(=O)Nc1cc(OC)ccc1OC)S(C)(=O)=O	CYP2C19 inhib 96, CYP2C9 inh 84
CCC1Oc2ccc(C)cc2N(CC(=O)NCCC2=CCCCC2)C1=O (configuration not stated)	CYP2C19 inhib 99
Cc1nn(-c2ccccc2)c(C)c1/C=N\NS(=O)(=O)c1ccc(Cl)cc1	CYP2C19 inhib 98.0, CYP2C9 inh 99.1
CCOc1ccccc1N(CC(=O)Nc1ccccc1C(=O)NCc1ccco1)S(C)(=O)=O	CYP2C19 inhib 86, CYP2C9 inh 86
CCCCN(CCCC)S(=O)(=O)c1ccc(NS(=O)(=O)c2ccc(NC(C)=O)cc2)cc1	CYP2C9 inh 84
O=c1cc(O)n(-c2ccc(F)cc2)c(=S)[nH]1	none
Cc1cc(C)c2cc(CN(Cc3ccc4c(c3)OCO4)Cc3nnnn3Cc3ccco3)c(=O)[nH]c2c1	CYP2C19 inhib 67.2, CYP2C9 inh 80.5
c1ccc(-c2nn3c(C4CCCCC4)nnc3s2)nc1	CYP2C19 inhib 70, CYP2C9 inh 59
CN(C)c1nc(OCC(=O)NC(C)(C)C)nc(N(C)C)n1	none
CC(C)C(=O)NC(c1ccco1)c1ccc2cccnc2c1O (configuration not stated)	PostGolgi ctrl 32.5
CCOCCCNC(=O)c1cc(C)nn1-c1ccccc1	none
Cc1ccc(Cl)cc1N1CCN(S(=O)(=O)c2cnc[nH]2)CC1	CYP2C19 inhib 99, CYP2C9 inh 97
O=C1c2ccsc2SCCN1Cc1ccc(Cl)cc1Cl	CYP2C19 inhib 53.2
COc1cccc(N2CCN(c3c(C#N)c(C(F)(F)F)nn3C)CC2)c1	PostGolgi ctrl 50.7, CYP2C19 inhib 94.1, CYP2C9 inh 92.5
Cc1ccc(C)c(NC(=O)CCC(=O)NNC(=O)c2cccc([N+](=O)[O-])c2)c1	none
CCn1c(-c2ccc3ncccc3c2)n[nH]c1=S	none
